# Measured values as given in the supplement of paper PMC10849652.
# Targets with a hit are over-represented here; the source holds about 7,900 in all. About 0.6% of all pairs of compound and target were hits. A number with no mark means an inactive call.
# Tests used:
# Assay in all cases: log2 fold change, soluble protein after heating vs DMSO (PISA); higher = thermal stabilisation; K562 cells, 10 uM, 30 min; active = over 0.2 and 3.5 SD of the protein, either way, in both replicates (recomputed)
# [1] = compound: CC[C@@H]1C(=O)N(C)c2cnc(Nc3ccc(C(=O)NC4CCN(C)CC4)cc3OC)nc2N1C1CCCC1
# Outline: (§1)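 Soluble protein was defined as the supernatant after 21,000xg for 90 min. It came from K562 cells at 2×10^6 cells/mL given 10 μM compound for 30 min, heated in aliquots for 3 min across 48°C-58°C, pooled, and extracted in PBS with 0.5% NP-40 at 4°C, and was quantified by TMTpro 16plex LC-MS/MS with equalised channel sums. Thermal stability against control samples, from duplicates, is reported as log2 fold change.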
# volasertib = compound: CC[C@@H]1C(=O)N(C)c2cnc(Nc3ccc(C(=O)N[C@H]4CC[C@H](N5CCN(CC6CC6)CC5)CC4)cc3OC)nc2N1C(C)C [volasertib]
# Outline: as §1
# [2] = compound: CC[C@H](C)N1C=C(C2=C(C=C(C=C21)C3=CN=C(C=C3)N4CCNCC4)C(=O)NCC5=C(C=C(NC5=O)C)C)C
# Outline: as §1
# epoxomicin = compound: CC[C@H](C)[C@@H](C(=O)N[C@@H]([C@@H](C)O)C(=O)N[C@@H](CC(C)C)C(=O)[C@]1(CO1)C)NC(=O)[C@H]([C@@H](C)CC)N(C)C(=O)C [epoxomicin]
# Outline: as §1
# [3] = compound: CCn1c(C(=O)N(C2CC2)C2CC2)cc2c3c(ncn3C)c(Nc3cc(C)n(C)n3)nc21
# Outline: as §1
# [4] = compound: CCn1cc(-c2ccnc3[nH]c(-c4cccc(CN(C)C)c4)cc23)c(-c2ccc(NC(=O)N(C)C)cc2)n1
# Outline: as §1
# [5] = compound: CN(C)CC(=O)Nc1ccc2[nH]c(=O)c3ccccc3c2c1
# Outline: as §1
# rosiglitazone = compound: CN(CCOC1=CC=C(C=C1)C[C@H]2C(=O)NC(=O)S2)C3=CC=CC=N3 (racemic) [rosiglitazone]
# Outline: as §1
# [6] = compound: CN1C2=C(C3=C1C(=O)N(N=C3)CC4=CC(=CC=C4)N)SC(=C2)S(=O)C
# Outline: as §1
# [7] = compound: CN1CCC(CNc2ccc3ncc(-c4cccc(OC(F)(F)F)c4)n3n2)CC1
# Outline: as §1
# saracatinib = compound: CN1CCN(CCOc2cc(OC3CCOCC3)c3c(Nc4c(Cl)ccc5c4OCO5)ncnc3c2)CC1 [saracatinib]
# Outline: as §1
# sotrastaurin = compound: CN1CCN(c2nc(C3=C(c4c[nH]c5ccccc45)C(=O)NC3=O)c3ccccc3n2)CC1 [sotrastaurin]
# Outline: as §1
# alvocidib = compound: CN1CC[C@H](c2c(O)cc(O)c3c(=O)cc(-c4ccccc4Cl)oc23)[C@H](O)C1 [alvocidib]
# Outline: as §1
# Tubastatin A = compound: CN1CCc2c(c3ccccc3n2Cc2ccc(C(=O)NO)cc2)C1 [Tubastatin A]
# Outline: as §1
# [8] = compound: CNC(=O)C1=CC=CC=C1NC2=NC(=NC=C2Cl)NC3=C(C=C(C=C3)N4CCOCC4)OC
# Outline: as §1
# defactinib = compound: CNC(=O)c1ccc(Nc2ncc(C(F)(F)F)c(NCc3nccnc3N(C)S(C)(=O)=O)n2)cc1 [defactinib]
# Outline: as §1
# rucaparib = compound: CNCc1ccc(-c2[nH]c3cc(F)cc4c3c2CCNC4=O)cc1 [rucaparib]
# Outline: as §1
# [9] = compound: CNc1nc(-c2ccc3c(N)n[nH]c3c2)cc(N2C[C@@H](C(=O)NC3CCCCC3)CC[C@H]2C)n1
# Outline: as §1
# encorafenib = compound: COC(=O)N[C@@H](C)CNc1nccc(-c2cn(C(C)C)nc2-c2cc(Cl)cc(NS(C)(=O)=O)c2F)n1 [encorafenib]
# Outline: as §1
# [10] = compound: COC(=O)[C@H](CCSC)NC(=O)C1=C(C=C(C=C1)NC[C@H](CS)N)C2=CC=CC=C2
# Outline: as §1
# Chain of UniProt Q9H0E9 (Q9H0E9 whole entry, looked up): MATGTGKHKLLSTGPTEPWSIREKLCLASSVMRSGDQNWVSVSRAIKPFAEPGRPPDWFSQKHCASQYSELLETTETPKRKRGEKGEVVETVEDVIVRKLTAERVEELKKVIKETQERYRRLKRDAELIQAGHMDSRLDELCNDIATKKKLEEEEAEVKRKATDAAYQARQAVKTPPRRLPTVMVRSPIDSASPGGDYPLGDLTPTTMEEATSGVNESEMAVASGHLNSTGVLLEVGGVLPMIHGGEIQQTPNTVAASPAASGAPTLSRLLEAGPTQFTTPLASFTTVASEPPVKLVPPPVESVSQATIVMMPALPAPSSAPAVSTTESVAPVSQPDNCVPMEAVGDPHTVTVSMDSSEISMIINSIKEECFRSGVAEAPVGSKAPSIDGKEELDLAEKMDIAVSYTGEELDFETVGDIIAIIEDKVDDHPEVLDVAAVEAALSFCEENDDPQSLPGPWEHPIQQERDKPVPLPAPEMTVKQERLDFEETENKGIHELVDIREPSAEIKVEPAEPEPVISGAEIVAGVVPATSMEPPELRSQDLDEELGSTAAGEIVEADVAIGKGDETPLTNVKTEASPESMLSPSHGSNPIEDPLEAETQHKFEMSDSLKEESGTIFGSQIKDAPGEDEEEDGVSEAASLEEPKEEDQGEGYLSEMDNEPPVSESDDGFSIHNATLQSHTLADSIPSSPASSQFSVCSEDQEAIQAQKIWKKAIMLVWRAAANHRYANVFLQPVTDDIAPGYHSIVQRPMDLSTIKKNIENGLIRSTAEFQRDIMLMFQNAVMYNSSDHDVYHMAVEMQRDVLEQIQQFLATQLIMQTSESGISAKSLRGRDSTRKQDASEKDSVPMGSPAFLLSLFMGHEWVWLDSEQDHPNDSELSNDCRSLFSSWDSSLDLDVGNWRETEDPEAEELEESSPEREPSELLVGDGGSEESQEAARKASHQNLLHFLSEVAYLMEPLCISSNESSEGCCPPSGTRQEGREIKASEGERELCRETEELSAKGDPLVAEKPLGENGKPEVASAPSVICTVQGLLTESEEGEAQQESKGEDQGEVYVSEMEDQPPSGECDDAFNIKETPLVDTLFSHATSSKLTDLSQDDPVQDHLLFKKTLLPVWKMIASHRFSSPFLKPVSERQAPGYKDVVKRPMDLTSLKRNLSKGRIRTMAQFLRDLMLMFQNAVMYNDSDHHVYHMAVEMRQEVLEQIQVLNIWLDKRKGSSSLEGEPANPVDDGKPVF
# Chain of UniProt Q9UKV5 (Q9UKV5 whole entry, looked up): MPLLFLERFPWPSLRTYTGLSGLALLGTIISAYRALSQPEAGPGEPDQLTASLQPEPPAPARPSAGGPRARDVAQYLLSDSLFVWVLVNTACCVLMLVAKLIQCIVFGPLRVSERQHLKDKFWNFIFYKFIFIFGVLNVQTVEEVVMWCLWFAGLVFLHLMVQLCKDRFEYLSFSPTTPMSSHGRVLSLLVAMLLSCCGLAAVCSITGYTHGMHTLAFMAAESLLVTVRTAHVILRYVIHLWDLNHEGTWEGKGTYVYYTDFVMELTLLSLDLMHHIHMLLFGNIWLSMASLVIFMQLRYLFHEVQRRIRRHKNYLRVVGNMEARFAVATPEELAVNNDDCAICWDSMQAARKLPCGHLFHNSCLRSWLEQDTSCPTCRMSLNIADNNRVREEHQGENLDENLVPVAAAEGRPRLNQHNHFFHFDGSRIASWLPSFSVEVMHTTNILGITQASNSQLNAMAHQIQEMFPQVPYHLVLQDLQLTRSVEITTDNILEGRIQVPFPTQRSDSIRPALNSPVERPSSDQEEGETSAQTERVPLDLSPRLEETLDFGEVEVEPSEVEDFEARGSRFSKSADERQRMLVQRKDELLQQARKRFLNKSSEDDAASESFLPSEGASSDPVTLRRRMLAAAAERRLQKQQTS
# Chain of UniProt Q9H845 (Q9H845 whole entry, looked up): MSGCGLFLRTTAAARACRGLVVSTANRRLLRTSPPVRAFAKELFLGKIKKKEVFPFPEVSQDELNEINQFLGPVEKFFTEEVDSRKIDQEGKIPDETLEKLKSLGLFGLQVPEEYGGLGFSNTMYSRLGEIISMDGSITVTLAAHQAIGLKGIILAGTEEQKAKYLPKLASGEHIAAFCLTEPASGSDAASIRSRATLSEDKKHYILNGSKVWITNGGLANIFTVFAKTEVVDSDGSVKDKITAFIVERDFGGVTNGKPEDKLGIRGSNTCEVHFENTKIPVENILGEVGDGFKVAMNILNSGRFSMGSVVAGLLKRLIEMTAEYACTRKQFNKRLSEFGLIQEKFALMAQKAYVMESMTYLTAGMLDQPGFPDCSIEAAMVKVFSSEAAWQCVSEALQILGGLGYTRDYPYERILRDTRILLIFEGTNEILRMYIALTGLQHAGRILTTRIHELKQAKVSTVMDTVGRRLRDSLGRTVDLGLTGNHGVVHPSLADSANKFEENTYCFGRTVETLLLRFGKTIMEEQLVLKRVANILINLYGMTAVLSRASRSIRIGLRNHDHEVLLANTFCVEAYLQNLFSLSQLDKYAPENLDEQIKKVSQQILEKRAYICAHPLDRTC
# Chain of UniProt O00244 (O00244 whole entry, looked up): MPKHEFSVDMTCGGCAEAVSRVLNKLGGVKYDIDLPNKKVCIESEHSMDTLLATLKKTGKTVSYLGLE
# Chain of UniProt Q8WUW1 (Q8WUW1 whole entry, looked up): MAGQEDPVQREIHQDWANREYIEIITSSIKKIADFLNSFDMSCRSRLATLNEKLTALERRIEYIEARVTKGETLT
# Chain of UniProt P35670 (P35670 whole entry, looked up): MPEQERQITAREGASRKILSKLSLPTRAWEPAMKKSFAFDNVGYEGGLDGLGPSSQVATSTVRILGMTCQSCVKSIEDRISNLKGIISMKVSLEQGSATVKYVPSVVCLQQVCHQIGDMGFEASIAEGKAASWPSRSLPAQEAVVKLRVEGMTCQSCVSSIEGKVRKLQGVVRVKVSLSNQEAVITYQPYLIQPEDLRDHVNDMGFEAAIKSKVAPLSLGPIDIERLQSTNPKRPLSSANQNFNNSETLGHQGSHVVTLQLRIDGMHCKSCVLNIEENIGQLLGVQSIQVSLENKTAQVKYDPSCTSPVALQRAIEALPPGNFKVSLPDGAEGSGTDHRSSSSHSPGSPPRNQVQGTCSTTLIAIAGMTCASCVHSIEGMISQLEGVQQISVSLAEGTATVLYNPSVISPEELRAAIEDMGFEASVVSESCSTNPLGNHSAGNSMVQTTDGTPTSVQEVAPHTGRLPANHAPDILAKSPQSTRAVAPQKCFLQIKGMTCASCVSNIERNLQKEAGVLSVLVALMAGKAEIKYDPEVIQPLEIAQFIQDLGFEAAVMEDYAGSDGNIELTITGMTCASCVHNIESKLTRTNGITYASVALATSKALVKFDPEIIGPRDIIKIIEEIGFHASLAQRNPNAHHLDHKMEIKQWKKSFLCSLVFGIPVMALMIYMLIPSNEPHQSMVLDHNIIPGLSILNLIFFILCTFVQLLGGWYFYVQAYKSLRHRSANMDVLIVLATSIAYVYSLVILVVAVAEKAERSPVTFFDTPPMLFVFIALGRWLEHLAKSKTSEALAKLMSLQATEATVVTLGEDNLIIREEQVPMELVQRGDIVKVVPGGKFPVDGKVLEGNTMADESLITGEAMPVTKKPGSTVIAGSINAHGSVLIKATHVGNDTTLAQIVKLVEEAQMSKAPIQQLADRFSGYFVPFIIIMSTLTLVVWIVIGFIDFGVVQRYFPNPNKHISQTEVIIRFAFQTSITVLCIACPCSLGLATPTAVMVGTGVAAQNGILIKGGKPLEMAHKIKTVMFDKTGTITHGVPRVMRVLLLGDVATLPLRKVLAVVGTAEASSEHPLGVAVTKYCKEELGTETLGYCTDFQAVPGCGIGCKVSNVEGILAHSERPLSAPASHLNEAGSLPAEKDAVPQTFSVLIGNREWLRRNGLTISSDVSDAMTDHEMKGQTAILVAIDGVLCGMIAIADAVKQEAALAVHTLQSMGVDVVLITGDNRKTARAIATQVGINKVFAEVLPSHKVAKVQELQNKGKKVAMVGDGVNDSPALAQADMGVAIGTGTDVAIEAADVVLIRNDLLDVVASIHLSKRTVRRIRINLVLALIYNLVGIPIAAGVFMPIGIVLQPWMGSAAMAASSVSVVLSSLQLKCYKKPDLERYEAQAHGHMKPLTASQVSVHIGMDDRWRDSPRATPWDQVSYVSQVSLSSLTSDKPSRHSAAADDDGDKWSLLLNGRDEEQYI
# Chain of UniProt Q10589 (Q10589 whole entry, looked up): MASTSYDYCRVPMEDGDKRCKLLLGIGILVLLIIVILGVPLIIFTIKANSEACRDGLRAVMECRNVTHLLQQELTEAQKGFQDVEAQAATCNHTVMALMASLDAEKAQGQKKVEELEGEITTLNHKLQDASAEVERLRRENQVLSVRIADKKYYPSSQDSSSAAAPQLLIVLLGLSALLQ
# Chain of UniProt O95433 (O95433 whole entry, looked up): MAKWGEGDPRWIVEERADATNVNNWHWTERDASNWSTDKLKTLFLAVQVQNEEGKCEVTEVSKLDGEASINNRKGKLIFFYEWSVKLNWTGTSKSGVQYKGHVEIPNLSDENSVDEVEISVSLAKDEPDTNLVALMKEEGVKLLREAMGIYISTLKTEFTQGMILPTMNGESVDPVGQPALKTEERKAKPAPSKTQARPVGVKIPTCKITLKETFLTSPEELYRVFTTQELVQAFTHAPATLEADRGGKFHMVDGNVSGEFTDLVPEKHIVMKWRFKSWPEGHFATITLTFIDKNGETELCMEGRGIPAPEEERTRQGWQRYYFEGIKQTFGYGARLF
# Chain of UniProt P42330 (P42330 whole entry, looked up): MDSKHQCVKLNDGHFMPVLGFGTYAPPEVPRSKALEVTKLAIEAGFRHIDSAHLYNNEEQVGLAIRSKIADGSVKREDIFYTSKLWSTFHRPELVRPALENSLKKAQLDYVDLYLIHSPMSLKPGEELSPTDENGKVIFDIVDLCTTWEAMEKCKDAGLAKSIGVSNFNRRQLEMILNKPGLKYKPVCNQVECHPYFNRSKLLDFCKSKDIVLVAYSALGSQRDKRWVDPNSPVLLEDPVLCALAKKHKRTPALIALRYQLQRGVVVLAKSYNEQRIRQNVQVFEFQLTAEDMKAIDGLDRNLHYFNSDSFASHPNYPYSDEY
Target,log2 fold change [1],log2 fold change (volasertib),log2 fold change [2],log2 fold change (epoxomicin),log2 fold change [3],log2 fold change [4],log2 fold change [5],log2 fold change (rosiglitazone),log2 fold change [6],log2 fold change [7],log2 fold change (saracatinib),log2 fold change (sotrastaurin),log2 fold change (alvocidib),log2 fold change (Tubastatin A),log2 fold change [8],log2 fold change (defactinib),log2 fold change (rucaparib),log2 fold change [9],log2 fold change (encorafenib),log2 fold change [10]
BRD8 (UniProt Q9H0E9),0.038,-0.044,-0.013,0.039,0.035,0.043,-0.044,0.003,0.025,-0.063,0.004,-0.001,0.004,-0.097,-0.017,-0.047,-0.012,-0.08,-0.027,-0.009
AMFR (UniProt Q9UKV5),-0.205,-0.215,0.044,0.049,-0.059,0,-0.007,0.022,0.01,-0.055,-0.06,-0.056,-0.021,-0.016,0.088,-0.043,0.011,-0.015,0.033,0.008
ARMC10 (UniProt Q8N2F6),-0.062,-0.333 (active),0.075,0.022,-0.017,-0.008,0.062,0.015,0.002,-0.044,0.012,-0.123,0.002,0.109,0.079,-0.03,0.157,0.006,0.142,-0.049
ALDH2 (UniProt P05091),-0.025,0.06,-0.009,-0.038,-0.017,-0.042,0.029,0.058,-0.048,-0.006,0.007,-0.099,-0.04,-0.032,0.078,-0.055,-0.099,0.026,0.013,-0.03
BRD4 (UniProt O60885),1.89 (active),2.02 (active),-0.007,0.136,-0.016,0.597 (active),0.169,-0.01,-0.09,-0.062,0.047,-0.149,-0.044,-0.156,0.065,-0.051,-0.073,0.204,0.01,-0.002
BLOC1S3 (UniProt Q6QNY0),0.024,0.018,-0.04,-0.011,0.005,-0.017,0.058,0.048,-0.062,-0.01,0.049,0.034,0.015,-0.064,-0.05,-0.044,-0.047,-0.031,-0.035,0.028
AHSA1 (UniProt O95433),-0.085,-0.228 (active),0.038,0.023,0,-0.052,0,0.027,-0.06,0.038,0.022,0.014,-0.039,-0.003,0,-0.061,-0.084,0.011,0.02,-0.008
AK6 (UniProt Q9Y3D8),-0.304,-0.438 (active),-0.001,0.08,-0.081,-0.007,0.148,0.074,0.027,-0.322,-0.154,-0.121,-0.045,0.03,0.018,-0.095,0.092,-0.053,0.095,-0.09
ADD1 isoform 3 (UniProt P35611),0.077,0.015,-0.015,-0.012,-0.007,0.011,-0.039,-0.004,-0.055,0.053,0.095,-0.031,-0.088,-0.002,0.008,-0.039,-0.018,0,-0.024,0.031
ATP7B (UniProt P35670),-0.03,-0.043,0.06,0.103,0.061,-0.031,0.024,0.069,0.034,0.009,0.069,0.005,-0.085,0.01,-0.019,-0.011,-0.044,0.005,0.052,-0.021
ACACB (UniProt O00763),-0.006,-0.468,0.083,-0.1,-0.194,0.086,0.061,0.167,0.308,0.104,-0.166,-0.383,0.033,0.087,-0.083,0.016,0.291,0.228,0.089,-0.137
BST2 (UniProt Q10589),0.091,0.206,-0.062,-0.025,-0.003,0.045,-0.008,-0.055,0,0.223 (active),0.003,-0.097,-0.005,-0.055,-0.063,0.03,-0.008,-0.07,0,0.012
BRK1 isoform 2 (UniProt Q8WUW1),0.074,-0.021,-0.02,0.497 (active),0.021,-0.009,0.031,0.011,-0.053,0.137,0.036,0.007,-0.027,0.037,-0.011,-0.074,-0.05,-0.03,-0.063,-0.018
ATOX1 (UniProt O00244),0.009,0,-0.015,0.107,0.016,-0.079,0.056,0.012,-0.023,0.094,-0.042,-0.054,-0.106,0.062,0.001,-0.117,-0.09,-0.046,0.047,-0.105
AKR1C3 (UniProt P42330),0.011,0.009,-0.01,0,0.131,-0.247,0.067,-0.06,-0.127,0.214,0.05,0.093,-0.054,0.044,0.188,0.222,0.061,0.424,-0.081,0.007
ACAD9 (UniProt Q9H845),0.03,0.024,-0.039,0.015,0.006,0.014,0.022,-0.016,-0.032,-0.002,0.008,0.004,-0.012,-0.041,-0.001,-0.026,-0.038,-0.025,-0.004,-0.015
